# High-throughput results deposited in PubChem BioAssay by Broad Institute.
# CD40 NFkB inh – CD40 pathway inhibition in BL2 cells; BL2 NF-kB luciferase reporter, CD40L-induced, 4 h; inhibition, % at 10 µM; actives 0.94% (n = 83,000); AID 1053188;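 active = mean inhibition of at least 50% with a set share of replicates also reaching that level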
# Hits are given with their value; . = inactive; [ ] = another dose, or the depositor's remark. Only a selection was taken, and hits are over-represented in it overall.
SMILES,CD40 NFkB inh
Cc1ccc(NC(=O)CN2CCOCC2)cc1S(=O)(=O)N1CCCCC1,.
c1ccc(OCCSc2nnnn2-c2ccccc2)cc1,.
CSCCC(NS(=O)(=O)c1ccccc1F)C(=O)NNC(=O)c1csc(N2CCOCC2)n1 (stereo not given),.
Cc1sc2ccccc2[n+]1CC(=O)O,.
COc1ccc(S(=O)(=O)Nc2ccc3c(c2)C(=O)N([C@@H](C)CO)C[C@@H](C)[C@@H](CN(C)Cc2ccc(C(F)(F)F)cc2)OCCCC[C@@H](C)O3)cc1,57[25 µM]
CCCN(CC(=O)Nc1ccccc1OC)C(=O)c1ccccn1,.
CCN1CCN(c2ccc(S(=O)(=O)N3CCCCC3)cc2NC(=O)c2ccc(OC(F)F)cc2)CC1,.
CO[C@H]1CC[C@@H]2CCOc3c(C#N)cccc3C(=O)N(C)C[C@@H](OC)[C@@H](C)C(=O)N(C)C[C@@H]1O2,.
COC(=O)/C=C/S(=O)(=O)c1ccc(NC(C)=O)cc1,106
COc1ccc(S(=O)(=O)Nc2ccc3c(c2)C(=O)N([C@H](C)CO)C[C@H](C)[C@H](CN(C)Cc2ccc(C(F)(F)F)cc2)OCCCC[C@@H](C)O3)cc1,.
O=C(Nc1nnc(C2CCCCC2)s1)C1CC(=O)N(c2ccccc2)C1 (stereo not given),.
COc1ccccc1NC(=O)NC(N)=O,.
CNS(=O)(=O)c1ccc(C)cc1,.
Cc1ccccc1Nc1nc(Cl)c(C=O)s1,.
CCOC(=O)c1nc(S(C)(=O)=O)ncc1Cl,108.0
COc1ccccc1OCC(=O)N1CCN(c2ccccc2OC)CC1,.
CSc1ccc(S(=O)(=O)NCC(=O)OCCOc2ccccc2)cc1[N+](=O)[O-],.
COCCNC(=O)c1ccc(Cl)c(Cl)c1,.
O=C(CC1C(=O)NCCN1Cc1cccc(Oc2ccccc2)c1)NCCc1cnccn1 (stereo not given),.
C[N+](C)(C)CCC(=O)N1C/C(=C/c2ccccc2)C(=O)/C(=C\c2ccccc2)C1,.
CC1(C)CC(C(CC(=O)O)c2ccccc2)CCO1 (stereo not given),.
CCCNC(=O)N1[C@H](CO)[C@H](c2ccccc2-c2cccc(OC)c2)[C@@H]1C#N,.
C[C@@H]1CCCCO[C@H](CN(C)Cc2ccc(C(F)(F)F)cc2)[C@H](C)CN([C@@H](C)CO)C(=O)c2cc(NS(=O)(=O)c3ccc(Cl)cc3)ccc2O1,.
Nc1nc(N)n(-c2ccccc2)c(=Nc2ccccc2)n1,.
Cn1c(SSc2ccc(-c3cccnc3)n2C)ccc1-c1cccnc1,48
SMILES,CD40 NFkB inh
Fc1ccc(Cn2nnnc2C(c2cccs2)N2CCN(C3CCCCC3)CC2)cc1 (stereo not given),.
COc1cccc(C#Cc2ccc([C@@H]3[C@@H](CO)N(C(=O)C4CCOCC4)[C@H]3C#N)cc2)c1,55.2
Cc1ccc(C(=O)NCC(=O)OCc2nc3ccsc3c(=O)[nH]2)cc1C,.
CC(=NNC(=S)N1CC2CCC(CC2)C1)c1ccccn1,.
CCCN1CN(Cc2ccco2)c2nc3ccccc3n2C1,.
COc1ccc(-c2ccc([C@@H]3[C@H](C#N)N(C(=O)c4cccc(F)c4)[C@H]3CO)cc2)cc1,.
COCC#Cc1ccc([C@H]2[C@@H](CO)N3C(=O)CN(C(=O)C4CCCCC4)C[C@@H]23)cc1,.
COC(=O)c1[nH]c2cc(OC)ccc2c1N,.
CC(=O)c1ccc(N2CCC(C)CC2)c(F)c1,.
c1ccc(N2CCCCC2)c(Nc2nc3ccccc3n3cnnc23)c1,.
CC(=O)NCCc1ccc(O)cc1,.
O=C1/C(=C/c2ccccc2)CN(C(=O)CCN2CCOCC2)C/C1=C\c1ccccc1,92.6
CCCOC(=O)c1ccc(O)c(OC)c1,.
CN(C)c1ccc(NC(=O)c2ccc3c(c2)nnn3C)cc1,.
CC(=O)N(C)C[C@H]1OCc2ccccc2-c2c(n(C)c3ccccc23)C(=O)N([C@@H](C)CO)C[C@@H]1C,.
Cc1cc(C)cc(N2C(=O)CC(Sc3nnnn3-c3ccccc3)C2=O)c1 (stereo not given),98.7
COc1ccc(N=[N+]([O-])c2ccc(OC)cc2)cc1,.
COC(=O)c1ccccc1-c1c2ccc(=N)cc-2oc2cc(N)ccc12,49
O=C(c1nnsc1S(=O)(=O)c1ccc(Cl)cc1)N1CCOCC1,96.6
CC(=O)Nc1sc2c(c1C(c1ccccn1)N1CCCC1)CCCC2 (stereo not given),.
O=C(C1CCOCC1)N1CC(=O)N2[C@@H](CO)[C@@H](c3ccc(C#CCc4ccccc4)cc3)[C@@H]2C1,.
O=C(C1CCOCC1)N1CC(=O)N2[C@H](C1)[C@@H](c1ccc(C#CCc3ccccc3)cc1)[C@@H]2CO,58.3[25 µM]
CC[n+]1c(C)sc2cc(C)ccc21,56.1
COc1ccc(C(=O)NCC2CCCCC2)cc1S(=O)(=O)N1CCOCC1,.
O=C1Nc2ccc(S(=O)(=O)N3CCOCC3)c3cccc1c23,.
SMILES,CD40 NFkB inh
COc1ccc(-c2ccc(C(=O)C3CC3)cc2)cc1,.
Cc1ccc(C(=O)N2CCC(C(=O)NCc3ccco3)CC2)cc1,.
CC(C)COC(=O)N(C)c1ccc(C(O)(C(F)(F)F)C(F)(F)F)cc1,.
CC1(c2cccc(Br)c2)NC(=O)N(CC(=O)Nc2ccc(N3CCCCC3)cc2)C1=O (stereo not given),.
c1ccc(-c2noc(C3CCC3)n2)nc1,.
CO[C@@H]1CN(C)C(=O)c2cc(NC(=O)Cc3ccccc3)ccc2OC[C@@H](C)N(C(=O)c2ccccc2F)C[C@H]1C,.
COc1cccc(/C=N/NC(=O)CCn2nnc3ccccc32)c1,.
COc1ccc(CN(CCC(c2ccc(F)cc2)C2CCOC(C)(C)C2)C(=O)c2ccco2)cc1 (stereo not given),37.3
C/C=C/c1ccc([C@H]2[C@H](CO)N[C@H]2CN(C)S(=O)(=O)c2ccccc2)cc1,.
CC(C)OCCCNC(=O)CNC(=O)c1ccc(Cl)c(Cl)c1,27
CCCS(=O)(=O)NC(=O)C1(C)CCCN(C(=O)c2ccc3ccccc3n2)C1 (stereo not given),.
CCOc1ccc2nc(NC(=O)Cn3cnc4c3c(=O)n(C)c(=O)n4C)sc2c1,.
CCN(C(=O)CCc1nnc2ccc(N3CCC4(CC3)OCCO4)nn12)c1ccccc1,.
Cn1c(CO)nc2cc(N)ccc21,50
COc1ccc(Cl)cc1C(=O)NNC(=O)COC(=O)c1ccc(Br)o1,.
COc1ccc(CNC(=O)C(C)N2C(=O)NC3(CCCCCCC3)C2=O)cc1 (stereo not given),.
O=c1c2oc3nc4c(cc3c2ncn1CCCc1ccccc1)CCCC4,.
COc1cc(C(=O)O[C@H]2CC(C)=CC[C@@]3(C)CC[C@@](O)(C(C)C)[C@H]23)ccc1O,52
O=C(C[C@@H]1C[C@@H]2c3cc(NC(=O)Cc4ccncc4)ccc3O[C@@H]2[C@H](CO)O1)NCc1cc(F)ccc1F,.
Cc1ccc(-c2cnc3c(c2)C(=O)N([C@H](C)CO)C[C@H](C)[C@H](CN(C)C(=O)CN(C)C)O3)cc1,.
Cc1ccc(SCC(=O)NNC(=O)CCS(=O)(=O)c2ccc(C)cc2)cc1,.
O=C1NCCN1c1ncc([N+](=O)[O-])s1,.
Cc1ccc(C)c(S(=O)(=O)NC(CC(C)C)C(=O)O)c1 (stereo not given),.
O=C(Nc1ccccc1)c1cn2ccccc2n1,68.9
O=c1[nH]c(NCc2ccccc2)nc2c1CCC2,.
Cc1ccc(C(=O)NCCN(C)C)c(C)c1,.
